# Records with an inconclusive call do not appear. Entries that show only a call come without a potency. The source made the active and inactive calls. Unless noted, calls follow the shape of the dose curve; as a rule, active = well fitted curve in the direction sought with a large enough effect; inconclusive = small, poorly fitted or top-dose-only effect, or another doubt; inactive = no such curve, though single readings can be large; an effect the other way counts as inactive or inconclusive.
# Assays:
# [1] = Validation screen for small molecules that induce genotoxicity in human embryonic kidney (HEK293T) cells expressing luciferase-tagged ELG1 (AID 493106); also: potency is read from the fitted curve at half-maximal effect
# Summary of the method: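 ELG1-luciferase reporter readout (ONE-Glo, 30 min, room temperature) after 16 hr compound treatment at 37 °C of HEK293T cells at 2,000 per well. Rising luminescence flags genotoxic stress.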
# [2] = biological target: Thyrotropin-releasing hormone receptor (Homo sapiens) (UniProt P34981); test: qHTS for Small Molecule Agonists and Allosteric Enhancers of Human TRH Receptor: Validation Screen for Agonists (AID 493127;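 active = calcium activation more than 3 SD above the typical response in the agonist read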;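 also: intracellular calcium rise by fluo-8 fluorescence before TRH EC20 addition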); details: TRH receptor agonist cell assay; at 2 µM; stronger effect = higher value
# Chain of Thyrotropin-releasing hormone receptor (Homo sapiens) (P34981 whole entry, looked up): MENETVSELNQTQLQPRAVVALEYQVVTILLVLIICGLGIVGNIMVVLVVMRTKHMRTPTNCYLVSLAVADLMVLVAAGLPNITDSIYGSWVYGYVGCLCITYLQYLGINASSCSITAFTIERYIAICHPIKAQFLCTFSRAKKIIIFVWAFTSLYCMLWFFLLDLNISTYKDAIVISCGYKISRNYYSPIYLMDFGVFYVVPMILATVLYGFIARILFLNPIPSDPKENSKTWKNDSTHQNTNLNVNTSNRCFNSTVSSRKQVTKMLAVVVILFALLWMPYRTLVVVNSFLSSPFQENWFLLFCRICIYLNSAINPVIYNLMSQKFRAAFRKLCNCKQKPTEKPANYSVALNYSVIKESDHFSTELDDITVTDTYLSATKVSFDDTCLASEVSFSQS
# Summary of the method: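 Compound-evoked intracellular calcium release in fluo-8-loaded TRHR cells, read kinetically on FDSS (Ex 480/Em 530, 1 s/cycle) after 23 nL pintool transfer. Agonist phase preceded 10 nM TRH EC20 addition.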
# [3] = qHTS for Inhibitors of Cell Surface uPA Generation: Validation Assay (AID 493164);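 also: RAW 264.7 macrophage cells exposed to compound for 18 h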
# Summary of the method: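 ATP-Lite luminescence read-out: ATP remains high when uPA activity-dependent LF translocation into the cytoplasm is blocked. RAW 264.7 cells, 18 h compound exposure at 37 C; 7-point titration, 2.45 nM to 38.3 uM final.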
# [4] = biological target: Galactokinase (Homo sapiens) (UniProt P51570); test: qHTS Validation Assay for Inhibitors of Human Galactokinase (GALK) (AID 493189)
# Chain of Galactokinase (Homo sapiens) (P51570 whole entry, looked up): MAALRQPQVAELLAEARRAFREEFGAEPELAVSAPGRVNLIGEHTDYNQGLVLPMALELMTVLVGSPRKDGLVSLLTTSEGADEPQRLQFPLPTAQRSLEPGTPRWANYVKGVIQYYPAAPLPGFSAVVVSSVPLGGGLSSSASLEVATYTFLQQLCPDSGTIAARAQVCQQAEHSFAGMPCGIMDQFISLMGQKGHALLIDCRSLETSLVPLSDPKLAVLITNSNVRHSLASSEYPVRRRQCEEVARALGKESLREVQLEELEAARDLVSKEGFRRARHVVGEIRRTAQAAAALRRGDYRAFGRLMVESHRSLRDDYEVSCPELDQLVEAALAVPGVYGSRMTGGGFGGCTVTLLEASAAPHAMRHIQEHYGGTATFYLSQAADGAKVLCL
# Summary of the method: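 Enzyme activity is inferred from ATP consumption: human GALK phosphorylates galactose (100 uM) using 35 uM ATP for 1 h at room temperature, and luciferase-based Kinase-Glo Plus reports unconsumed ATP.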
# [5] = Validation screen for small molecules that induce DNA re-replication in SW480 colon adenocarcinoma cells (AID 504364)
# Summary of the method: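 Image-based DNA content read-out: Hoechst stain 40 min, total nuclear fluorescence intensity (ex 405 nm, em 500-530 nm) after 48 h compound exposure of 250 SW480 cells/well at 37 C, 5% CO2, versus DMSO vehicle.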
# [6] = biological target: Phosphoglycerate kinase, glycosomal (Trypanosoma brucei brucei) (UniProt P07378); test: qHTS Validation Assay to Find Inhibitors of Phosphoglycerate Kinase (AID 504547)
# Chain of Phosphoglycerate kinase, glycosomal (Trypanosoma brucei brucei) (P07378 whole entry, looked up): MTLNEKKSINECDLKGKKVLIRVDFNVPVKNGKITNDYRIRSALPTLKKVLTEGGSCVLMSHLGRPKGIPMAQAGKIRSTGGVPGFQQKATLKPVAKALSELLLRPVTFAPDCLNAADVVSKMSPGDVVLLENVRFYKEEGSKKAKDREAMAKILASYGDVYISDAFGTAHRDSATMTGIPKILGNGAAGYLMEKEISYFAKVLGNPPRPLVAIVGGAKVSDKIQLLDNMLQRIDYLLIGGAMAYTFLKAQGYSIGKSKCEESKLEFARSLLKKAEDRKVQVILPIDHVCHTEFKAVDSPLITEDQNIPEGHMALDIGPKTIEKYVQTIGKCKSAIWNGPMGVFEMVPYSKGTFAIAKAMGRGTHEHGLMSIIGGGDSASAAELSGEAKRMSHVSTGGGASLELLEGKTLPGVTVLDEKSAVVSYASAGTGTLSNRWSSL
# Summary of the method: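 In TEA buffer (100mM, pH 7.6) containing 5mM MgCl2 and 0.01% Tween-20, the GAPDH-coupled PGK reaction proceeded for 60 minutes at room temperature before a single luminescence reading using Kinase-Glo Plus.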
# [7] = Nrf2 qHTS screen for inhibitors: Validation (AID 493153; active = well fitted inhibition curve with a large enough effect in the main read-out, with a control signal flat, not every such curve was filed as active; also: potency is read from the fitted curve at half-maximal effect); details: Potency: luciferase luminescence; viability change: measured here: cytotoxicity max response
# Summary of the method: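 Concentration-response on A549 ARE_Fluc reporter cells exposed 18-24 h at 37 C, 5% CO2. Cytotoxicity read first by CellTiter-Fluor fluorescence (Ex 405/Em 525), then Nrf2 inhibition by BugLite luminescence after 15 min.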
# [8] = biological target: Peptidyl-prolyl cis-trans isomerase NIMA-interacting 1 (Homo sapiens) (UniProt Q13526); test: qHTS Validation Assay to Find Inhibitors of Pin1 (AID 504536; active = well fitted inhibition curve with a large enough effect in the polarisation, with a control signal flat, not every such curve was filed as active; the % refers to the polarisation; also: potency is read from the fitted curve at half-maximal effect)
# Chain of Peptidyl-prolyl cis-trans isomerase NIMA-interacting 1 (Homo sapiens) (Q13526 whole entry, looked up): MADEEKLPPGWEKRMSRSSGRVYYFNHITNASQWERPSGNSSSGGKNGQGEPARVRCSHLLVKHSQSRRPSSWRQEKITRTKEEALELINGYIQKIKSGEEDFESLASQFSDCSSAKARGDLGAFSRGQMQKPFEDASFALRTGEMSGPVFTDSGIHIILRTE
# Summary of the method: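 Fluorescence polarization competition: compounds (titration) displace HiFluor-488-labeled Pin1-1b peptide from Pin1 (0.3 uM final) in pH 7.5 HEPES buffer with DTT, 10 min at room temperature; %Activity normalized to no-enzyme wells, curves fitted.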
# [9] = biological target: ATPase family AAA domain-containing protein 5 (Homo sapiens) (UniProt Q96QE3); test: Validation screen for small molecules that inhibit ELG1-dependent DNA repair in human embryonic kidney (HEK293T) cells expressing luciferase-tagged ELG1 (AID 493107); also: nearly all actives have a fitted effect of over 70% in size; also: potency is read from the fitted curve at half-maximal effect
# Chain of ATPase family AAA domain-containing protein 5 (Homo sapiens) (Q96QE3 whole entry, looked up, the tested form may be a part): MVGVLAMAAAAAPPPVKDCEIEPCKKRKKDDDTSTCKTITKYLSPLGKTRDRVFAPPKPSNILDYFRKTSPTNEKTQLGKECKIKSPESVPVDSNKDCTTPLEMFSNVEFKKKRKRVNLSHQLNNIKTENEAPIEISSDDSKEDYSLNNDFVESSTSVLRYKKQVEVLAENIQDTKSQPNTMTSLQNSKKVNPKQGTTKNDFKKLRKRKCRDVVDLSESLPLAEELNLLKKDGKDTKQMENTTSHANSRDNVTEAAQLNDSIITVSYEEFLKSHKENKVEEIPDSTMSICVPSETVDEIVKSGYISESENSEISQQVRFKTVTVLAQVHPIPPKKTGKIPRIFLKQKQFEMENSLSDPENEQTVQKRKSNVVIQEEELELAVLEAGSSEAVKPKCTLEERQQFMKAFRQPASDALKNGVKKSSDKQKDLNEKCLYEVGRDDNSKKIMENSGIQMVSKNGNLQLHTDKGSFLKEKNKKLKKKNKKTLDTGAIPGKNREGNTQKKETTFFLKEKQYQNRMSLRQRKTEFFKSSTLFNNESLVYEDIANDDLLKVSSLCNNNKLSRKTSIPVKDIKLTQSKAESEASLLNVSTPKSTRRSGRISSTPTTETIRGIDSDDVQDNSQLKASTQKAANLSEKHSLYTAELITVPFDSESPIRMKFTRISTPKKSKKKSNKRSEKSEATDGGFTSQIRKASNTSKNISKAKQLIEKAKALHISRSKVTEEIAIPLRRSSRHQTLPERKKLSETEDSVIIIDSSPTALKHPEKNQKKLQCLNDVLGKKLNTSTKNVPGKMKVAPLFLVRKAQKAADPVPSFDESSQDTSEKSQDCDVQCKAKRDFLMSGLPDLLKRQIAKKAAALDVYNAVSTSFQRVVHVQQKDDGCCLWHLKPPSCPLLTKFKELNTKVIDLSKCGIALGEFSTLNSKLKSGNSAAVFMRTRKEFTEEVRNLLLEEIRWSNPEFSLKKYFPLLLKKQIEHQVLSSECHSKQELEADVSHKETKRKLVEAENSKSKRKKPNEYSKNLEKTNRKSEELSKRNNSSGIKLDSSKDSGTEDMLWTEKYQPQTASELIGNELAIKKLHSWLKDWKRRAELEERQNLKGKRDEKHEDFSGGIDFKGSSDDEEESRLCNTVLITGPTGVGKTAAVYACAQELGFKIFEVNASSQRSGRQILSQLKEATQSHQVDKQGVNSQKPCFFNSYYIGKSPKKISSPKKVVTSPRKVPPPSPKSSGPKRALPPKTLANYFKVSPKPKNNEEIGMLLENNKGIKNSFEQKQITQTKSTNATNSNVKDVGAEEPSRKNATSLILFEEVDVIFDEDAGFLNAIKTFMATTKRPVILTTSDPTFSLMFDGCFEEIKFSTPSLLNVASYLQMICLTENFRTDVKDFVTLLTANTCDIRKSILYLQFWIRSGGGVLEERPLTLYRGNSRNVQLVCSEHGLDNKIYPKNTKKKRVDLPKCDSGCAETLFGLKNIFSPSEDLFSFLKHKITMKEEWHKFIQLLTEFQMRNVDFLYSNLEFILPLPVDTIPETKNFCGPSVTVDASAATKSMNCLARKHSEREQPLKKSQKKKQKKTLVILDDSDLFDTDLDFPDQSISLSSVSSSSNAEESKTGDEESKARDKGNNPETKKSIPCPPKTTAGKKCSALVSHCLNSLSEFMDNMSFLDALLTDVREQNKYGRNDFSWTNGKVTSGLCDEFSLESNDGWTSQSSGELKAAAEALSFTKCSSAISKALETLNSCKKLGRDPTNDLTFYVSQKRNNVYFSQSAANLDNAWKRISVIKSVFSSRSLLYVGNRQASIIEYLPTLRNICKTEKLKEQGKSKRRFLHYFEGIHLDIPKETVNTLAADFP
# Summary of the method: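 Luciferase read-out, ONE-Glo, 30 min at room temperature, follows 16 h co-exposure at 37 C of compound and the DNA-damaging agent 5-fluorouridine. Cells: HEK293T with ELG1-luciferase fusion, 2,000 per well, DMSO as vehicle.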
compound,measurement,setting,value
Ic1ccc(N2CCN(Cc3c[nH]c4ncccc34)CC2)cc1,Potency,[1],inactive
same,activation,[2],3.5% (inactive)
same,outcome,[3],inactive
same,Potency,[4],inactive
same,Potency,[5],inactive
same,Potency,[6],inactive
S=C(S)OC1CC2CC1C1CCCC21 (stereo unspecified),Potency,[1],inactive
same,activation,[2],0.125% (inactive)
same,Potency,[7],inactive
same,viability change,[7],5.78%
same,outcome,[3],inactive
same,Potency,[4],inactive
same,Potency,[5],inactive
same,Potency,[6],inactive
O=S(=O)(c1cccc2c(I)cccc12)N1CCCNCC1,Potency,[1],inactive
same,activation,[2],2.06% (inactive)
same,Potency,[7],inactive
same,viability change,[7],12.3%
same,outcome,[3],inactive
same,Potency,[4],inactive
same,Potency,[5],inactive
same,Potency,[8],inactive
same,Potency,[6],inactive
O=C(O)[C@@H]1C[C@@H](C(=O)O)N1,Potency,[1],inactive
same,activation,[2],1.06% (inactive)
same,Potency,[7],inactive
same,viability change,[7],2.33%
same,outcome,[3],inactive
same,Potency,[4],inactive
same,Potency,[5],inactive
same,Potency,[6],inactive
Oc1cc(O)cc(/C=C/c2ccc(O)c(O)c2)c1,Potency,[1],3.66 µM (active)
same,activation,[2],0.938% (inactive)
same,outcome,[3],inactive
same,Potency,[5],inactive
same,Potency,[8],inactive
O=C(Nc1ccccc1)c1cc([N+](=O)[O-])ccc1Cl,Potency,[1],inactive
same,activation,[2],0.375% (inactive)
same,Potency,[7],inactive
same,viability change,[7],-4.87%
same,outcome,[3],inactive
same,Potency,[4],inactive
same,Potency,[8],inactive
CC(C)(C)c1ccc(S(=O)(=O)/C=C/C#N)cc1,activation,[2],7.44% (inactive)
same,Potency,[7],inactive
same,viability change,[7],4.47%
same,outcome,[3],inactive
same,Potency,[4],inactive
same,Potency,[5],inactive
same,Potency,[8],inactive
same,Potency,[6],inactive
Nc1nc(Cl)nc2c1ncn2[C@@H]1O[C@H](COP(=O)(O)OP(=O)(O)OP(=O)(O)O)[C@@H](O)[C@H]1O,Potency,[9],inactive
same,Potency,[7],inactive
same,viability change,[7],3.12%
same,outcome,[3],inactive
same,Potency,[8],30.1 µM (active)
same,Potency,[6],inactive
CNC(=O)[C@H]1O[C@@H](n2cnc3c(NCc4cccc(I)c4)ncnc32)[C@H](O)[C@@H]1O,outcome,[3],inactive
CSc1nc(N)c2ncn([C@@H]3O[C@H](COP(=O)(O)OP(=O)(O)OP(=O)(O)O)[C@@H](O)[C@H]3O)c2n1,Potency,[1],inactive
same,outcome,[3],inactive
same,Potency,[6],inactive
O=[N+]([O-])c1ccc2c(c1)S(=O)(=O)C=C2,Potency,[1],inactive
same,outcome,[3],inactive
same,Potency,[8],inactive
same,Potency,[6],inactive
Nc1nc(Nc2ccccc2)nc2c1ncn2[C@@H]1O[C@H](CO)[C@@H](O)[C@H]1O,Potency,[9],5.8 µM (active)
same,Potency,[7],inactive
same,viability change,[7],-0.505%
same,outcome,[3],inactive
same,Potency,[8],inactive
same,Potency,[6],inactive
O=C(c1ccc(OCCCc2cnc[nH]2)cc1)C1CC1,Potency,[7],inactive
same,viability change,[7],-3.26%
same,outcome,[3],inactive
same,Potency,[8],inactive
same,Potency,[6],inactive
C#C[C@]1(O)CC[C@H]2[C@@H]3CCC4=Cc5oncc5CC4(C)[C@H]3CCC21C (stereo partly specified),Potency,[1],inactive
same,outcome,[3],inactive
same,Potency,[8],inactive
same,Potency,[6],inactive
Brc1c(Br)c(Br)c2n[nH]nc2c1Br,activation,[2],0.938% (inactive)
same,outcome,[3],inactive
same,Potency,[4],inactive
same,Potency,[5],inactive
O=C1NC(=O)/C(=C/c2ccc3nccnc3c2)S1,outcome,[3],inactive
same,Potency,[6],inactive
N.N.O=C(O)C1(C(=O)O)CCC1.[Pt],activation,[2],-0.5% (inactive)
same,Potency,[4],inactive
same,Potency,[5],inactive
CC(C)ON([C@@H](C(=O)NO)C(C)C)S(=O)(=O)c1ccc(-c2ccccc2)cc1,Potency,[1],inactive
same,outcome,[3],inactive
same,Potency,[8],inactive
same,Potency,[6],inactive
N.N.N.N.N.N.N.N.N.N.N.N.N.N.O.O.[Ru+4].[Ru+5].[Ru+5],Potency,[1],inactive
same,outcome,[3],inactive
O=C1NC(=O)/C(=C/c2ccc(-c3ccc(F)cc3O)o2)S1,outcome,[3],inactive
CN1CCc2cc(NC(=O)Nc3cccnc3)ccc21,activation,[2],-2.62% (inactive)
same,Potency,[7],inactive
same,viability change,[7],-3.61%
same,outcome,[3],inactive
same,Potency,[4],inactive
same,Potency,[5],inactive
same,Potency,[8],inactive
same,Potency,[6],inactive
OC[C@H]1O[C@@H](n2cnc3c(NC4CCCC4)ncnc32)[C@H](O)[C@@H]1O,Potency,[9],inactive
same,Potency,[7],inactive
same,viability change,[7],-2.89%
same,outcome,[3],inactive
same,Potency,[8],inactive
same,Potency,[6],inactive
Cc1cc2c(cc1Cl)N(C(=O)Nc1ccc(Oc3cccnc3C)nc1)CC2,Potency,[1],inactive
same,Potency,[7],7.31 µM (active)
same,viability change,[7],-19.7%
same,Potency,[8],inactive
Cc1cc(NC(=O)Nc2ccc3c(ccn3C)c2)sn1,activation,[2],0.625% (inactive)
same,Potency,[7],inactive
same,viability change,[7],3.91%
same,outcome,[3],inactive
same,Potency,[5],inactive
same,Potency,[8],inactive
same,Potency,[6],inactive
CCOC(=O)N1CCN(/[N+]([O-])=N/Oc2ccc([N+](=O)[O-])cc2[N+](=O)[O-])CC1,Potency,[1],inactive
same,outcome,[3],inactive
same,Potency,[8],inactive
CC(C)(C)NCC(O)COc1nsnc1N1CCOCC1 (stereo unspecified),Potency,[5],inactive
NS(=O)(=O)C#Cc1ccccc1,outcome,[3],inactive
same,Potency,[8],inactive
same,Potency,[6],inactive
CCCCC#Cc1nc(NC)c2ncn([C@@H]3O[C@H](CO)[C@@H](O)[C@H]3O)c2n1,Potency,[9],inactive
same,Potency,[7],inactive
same,viability change,[7],2.21%
same,outcome,[3],inactive
same,Potency,[6],inactive
CC[C@@H](C)[C@H]1O[C@]2(CC[C@H]1C)C[C@@H]1C[C@@H](CC=C(C)[C@@H](O[C@H]3C[C@H](OC)[C@@H](O[C@H]4C[C@H](OC)[C@@H](O)[C@H](C)O4)[C@H](C)O3)[C@@H](C)C=CC=C3CO[C@@H]4[C@H](O)C(C)=C[C@@H](C(=O)O1)[C@]34O)O2,Potency,[1],inactive
same,outcome,[3],inactive
same,Potency,[8],inactive
same,Potency,[6],inactive
NCCCS(=O)(=O)O,Potency,[9],inactive
same,activation,[2],0.5% (inactive)
same,Potency,[7],inactive
same,viability change,[7],-7.16%
same,outcome,[3],inactive
same,Potency,[4],inactive
same,Potency,[5],inactive
same,Potency,[6],inactive
CNc1ncnc2c1ncn2[C@@H]1O[C@H](CO)[C@@H](O)[C@H]1O,Potency,[9],inactive
same,outcome,[3],inactive
same,Potency,[8],inactive
same,Potency,[6],inactive
CN[C@H](CC(C)C)C(=O)N[C@H]1C(=O)N[C@@H](CC(N)=O)C(=O)N[C@H]2C(=O)N[C@H]3C(=O)N[C@H](C(=O)N[C@H](C(=O)O)c4cc(O)cc(O)c4-c4cc3ccc4O)[C@H](O)c3ccc(c(Cl)c3)Oc3cc2cc(c3O[C@@H]2O[C@H](CO)[C@@H](O)[C@H](O)[C@H]2O[C@H]2C[C@](C)(N)[C@H](O)[C@H](C)O2)Oc2ccc(cc2Cl)[C@H]1O,activation,[2],-0.312% (inactive)
same,Potency,[5],inactive
C=C/C(C)=C/[C@@]1(C)SC(=O)C(C)=C1O,activation,[2],0.875% (inactive)
same,Potency,[5],inactive
CO/N=C(\C(=O)N[C@@H]1C(=O)N2C(C(=O)O)=C(COC(C)=O)CS[C@H]12)c1csc(N)n1 (stereo in doubt),activation,[2],0.688% (inactive)
same,Potency,[5],inactive
CCOC(=O)C1=C(C)NC(C)=C(C(=O)OCC)C1c1c(F)c(F)c(F)c(F)c1F,Potency,[1],inactive
same,outcome,[3],inactive
same,Potency,[6],inactive
Nc1ccn([C@@H]2O[C@H](CO)[C@@H](O)[C@@H]2O)c(=O)n1,activation,[2],-0.125% (inactive)
same,Potency,[5],inactive
CCCCCCCCCCCCCCCCCC(=O)NCC(COP(=O)([O-])OCC[N+](C)(C)C)OCC (stereo unspecified),activation,[2],2.19% (inactive)
same,Potency,[7],inactive
same,viability change,[7],1.48%
same,outcome,[3],inactive
same,Potency,[4],inactive
Cc1ccc(S(=O)(=O)/C=C/C#N)cc1,Potency,[9],20.6 µM (active)
same,outcome,[3],inactive
same,Potency,[8],inactive
CN=c1nc(-c2ccccc2)n(-c2ccccc2)s1,activation,[2],13% (inactive)
same,outcome,[3],inactive
same,Potency,[4],inactive
same,Potency,[5],inactive
same,Potency,[8],inactive
same,Potency,[6],inactive
O=c1[nH]c2cc(Cl)c(Cl)cc2[nH]c1=O,activation,[2],0.75% (inactive)
same,Potency,[7],inactive
same,viability change,[7],9.5%
same,outcome,[3],inactive
same,Potency,[4],inactive
same,Potency,[5],inactive
same,Potency,[8],inactive
CNC(=O)[C@H]1O[C@@H](n2cnc3c(NCc4ccc(N)cc4)ncnc32)[C@H](O)[C@@H]1O,Potency,[9],inactive
same,Potency,[7],inactive
same,viability change,[7],-2.65%
same,outcome,[3],inactive
same,Potency,[6],inactive
O=C(CCCCCN1CCN(c2ccccc2-c2ccccc2)CC1)NC1CCCc2ccccc21 (stereo unspecified),Potency,[1],inactive
same,outcome,[3],inactive
same,Potency,[8],inactive
same,Potency,[6],inactive
CCCC1(C)C(C#N)(C#N)C1(C#N)C#N,Potency,[9],16.4 µM (active)
same,outcome,[3],inactive
same,Potency,[8],inactive
same,Potency,[6],inactive
c1cnc2c(c1)ccc1cccnc12,Potency,[9],6.51 µM (active)
same,outcome,[3],inactive
same,Potency,[4],inactive
same,Potency,[5],inactive
COc1cc(OC)c(/C=C2/C(=O)Nc3ccccc32)c(OC)c1,activation,[2],1.38% (inactive)
same,outcome,[3],inactive
same,Potency,[4],inactive
same,Potency,[8],inactive
same,Potency,[6],inactive
CSc1ccccc1N1CCN(CCCCCC(=O)NC2CCCc3ccccc32)CC1 (stereo unspecified),Potency,[1],inactive
same,Potency,[8],inactive
same,Potency,[6],inactive

# — PubChem BioAssay (NCATS)
